# Measured values from PubChem BioAssay AID624305 (National Center for Advancing Translational Sciences (NCATS), 2012).
# Records with an inconclusive call do not appear. Activity calls are given as the source filed them. Calls come from the whole dose curve; as a rule, active = well fitted activation curve with a large enough effect; inconclusive = small, poorly fitted or top-dose-only effect; inactive = no such curve, though single readings can be large or run the other way.
# Assay: qHTS assay for re-activators of p53 using a Luc reporter: Hit Validation; note: nearly all actives have a fitted effect of over 75% in size; for activation: 0% is about no effect
# Conditions: p53-responsive luciferase reporter cells, luminescence, H1299 line expressing heat-sensitive Ala138Val p53; series mostly up to 46.1 µM; activation: at the top concentration
# Outline: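 H1299 (p53-null) cells stably carrying p53-A138V and a BP100-luciferase reporter, 1000 cells/well, treated 24 h at 37 deg C. Compounds at several concentrations, 1:5 dilution; nocodazole control; luminescence read after 10 min with detection reagent.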
# Potency is the fitted concentration of half-maximal effect.
Compound,Potency,activation
N=C1C(c2nc3ccccc3s2)=C(O)CN1Cc1ccccc1,14600 nM (active),–
COc1ccc(NC(=O)CN(C)CC(=O)Nc2ccccc2SC)cc1,–,-11.5% (inactive)
Cc1ccc2nc(SCn3nnc4ccccc4c3=O)[nH]c2c1,1300 nM (active),–
CC(C)C(=O)NC(c1cccs1)c1cc([N+](=O)[O-])c2cccnc2c1O (stereo not given),–,-2.08% (inactive)
O=C(c1cnn(-c2ccccc2)c1)c1ccccc1O,1460 nM (active),–
c1ccc2oc(C3=NNC(=NC4CC4)SC3)cc2c1,366 nM (active),–
CC(=O)N1CCC(C(=O)Nc2ccc(S(=O)(=O)NCCc3ccccc3)cc2)CC1,–,7.29% (inactive)
Cc1ccc(C(=O)Nc2ncc3c(n2)CC(c2ccco2)CC3=O)cc1 (stereo not given),–,31.8% (inactive)
COc1nnc(-c2ccc(C)c(S(=O)(=O)N(C)C)c2)c2ccccc12,–,-20.3% (inactive)
O=C(Nc1ccc2c(c1)CCC2)c1ccccc1,411 nM (active),–
Cc1cccc(/C(N)=N/OC(=O)c2ccc3c(c2)OCO3)c1,9200 nM (active),–
Cc1ccc(NC(=O)c2ccc3nc[nH]c3c2)cc1C,23100 nM (active),–
COc1ccc(/C(N)=N/OC(=O)c2cccs2)cc1,5170 nM (active),–
O=C(NNC(=O)c1cccnc1SCc1cccc([N+](=O)[O-])c1)c1ccccn1,–,31.8% (inactive)
COCCCN(C(C)=O)c1nc(-c2ccc(OC)cc2)cs1,2310 nM (active),–
CCc1ccc(OCC(=O)NC(NC(=S)Nc2ccccc2C)C(Cl)(Cl)Cl)cc1 (stereo not given),–,39.1% (inactive)
NS(=O)(=O)c1ccc(CCNCc2cccnc2)cc1,–,-16.7% (inactive)
O=C(CC(=O)c1ccccc1O)c1cccc(F)c1,–,22.4% (inactive)
O=C(N/N=C/C1C(c2ccccc2)C1(Cl)Cl)c1cccc(Cl)c1 (stereo not given),–,-6.77% (inactive)
CSCCC(NC(=O)c1ccc(Cl)cc1Cl)C(=O)N1CC(C)OC(C)C1 (stereo not given),–,-22.9% (inactive)
